From PubChem BioAssay (NCATS)
Results filed as inconclusive are left out. A number with no mark means an inactive call. The call rests on the fitted dose curve; in most records, active means well fitted cell-killing curve with a large enough effect; inconclusive means small, poorly fitted or top-dose-only effect, or effect the other way; inactive means flat fitted curve, though single readings scatter.

The compounds below were run on CASKI (assay: Primary qHTS to identify gynecologic anti-cancer compounds using libraries of approved drugs and bioactive compounds (AID 1345084; further: nearly all actives have a fitted effect of over 55% in size)). Settings: Gynecologic cancer cell panel viability, ATPlite luminescence, 48 h; series mostly up to 57.5 µM; activity change, negative = cytotoxicity: at the top concentration.
Summary of the method: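 Cells, 1,000 per well, were allowed to settle for 16 h at 37 C before compound addition. Five concentrations were tested for 48 h, and viability was read by ATPlite luminescence after 15 min at room temperature.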
On the % scale 0 is the no-effect control and ±100 the full control effect.

Q: Which “activity change, negative = cytotoxicity” value does the source give for CC1=CC(=O)CC(C)(CO[C@@H]2O[C@H](CO)[C@@H](O)[C@H](O)[C@H]2O)C1(O)/C=C/C(C)=C/C(=O)O (stereo partly drawn) here?
A: 19.7% [at 25.3 µM]

Q: For C=C1C(OC(C)=O)C(=O)C2C(C)(C)C(OC(C)=O)CCC2(C)C1CC(OC(C)=O)/C(C)=C/COC(C)=O (stereo not drawn), which “activity change, negative = cytotoxicity” value is on record?
A: 2.81% [at 25.3 µM]

Q: How did the “activity change, negative = cytotoxicity” value turn out when O=S(=O)(Nc1ccc(C(O)(C(F)(F)F)C(F)(F)F)cc1)c1cccs1 was run?
A: 19.3%

Q: With CCC(=O)N[C@@H]1Cc2ccccc2[C@H](c2ccccc2)C1 as the compound, how does the “activity change, negative = cytotoxicity” value read?
A: 5.5%

Q: CC(C)(C)NCC(O)COc1cccc2c1CCCC2=O (stereo not drawn) was tested. Which “activity change, negative = cytotoxicity” value did it give?
A: 24.6%

Q: How did the “activity change, negative = cytotoxicity” value turn out when CC(=O)OC[C@]1(O)[C@H]2[C@H](OC(=O)CC(C)C)OC=C(CO[C@@H]3O[C@H](CO)[C@@H](O)[C@H](O)[C@H]3O)[C@H]2C[C@@H]1O was run?
A: 9.55% [at 25.3 µM]

Q: With C[C@@H]1CC[C@]2(C(=O)O)CC[C@]3(C(=O)O)C(=CCC4[C@@]5(C)CC[C@H](O[C@@H]6O[C@@H](C)[C@H](O[C@@H]7O[C@H](CO)[C@@H](O)[C@H](O)[C@H]7O)[C@@H](O)[C@H]6O)C(C)(C)C5CC[C@]43C)C2[C@H]1C (stereo partly drawn) as the compound, how does the “activity change, negative = cytotoxicity” value read?
A: -1.78% [at 25.3 µM]

Q: With CC1CCC2(O1)C(C)(C)CC(O[C@@H]1O[C@H](CO[C@@H]3OC[C@](O)(CO)[C@H]3O)[C@@H](O)[C@H](O)[C@H]1O)CC2(C)O (stereo partly drawn) as the compound, how does the “activity change, negative = cytotoxicity” value read?
A: 6.53% [at 25.3 µM]
